Only some compounds are listed: those with a hit (about 32% of all), similar ones and a draw of the others.
PostGolgi yeast = growth inhibition of a yeast mutant, post-Golgi transport screen. post-Golgi transport phenotypic cell assay. inhibition, % at 10 µM. hit rate 0.9% among 98,000. AID 739;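 also: yeast cells grown in 1536-well plates; yeast grown about 18 h at 30C before absorbance read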
CYP2C9 act = activators of human CYP2C9 | P11712 | recombinant CYP2C9, luciferin-H conversion, luminescence; stronger effect = higher value; factor 1 = untreated enzyme, 0 = blocked | activation factor at 5 µM | hit rate 1.4% among 96,000 | AID 1024;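 active = activation factor of 2 or more for CYP2C9 at a 5 µM dose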;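 also: 0 = sulfaphenazole-blocked wells and 1 = vehicle-only wells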
CYP2C19 activ = increases human CYP2C19 enzyme activity. P33261. recombinant CYP2C19, luciferin-H EGE luminescence; stronger effect = higher value; 0 = fully inhibited enzyme, 1 = untreated enzyme. activation factor at 5 µM. 96,000 tested, under 10 active;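 active = activation factor of at least 2 at 5 µM in the primary screen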;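 also: 0 = wells with 2.5 mM tranylcypromine and 1 = vehicle-only wells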
Target sequence (P33261 whole entry, looked up): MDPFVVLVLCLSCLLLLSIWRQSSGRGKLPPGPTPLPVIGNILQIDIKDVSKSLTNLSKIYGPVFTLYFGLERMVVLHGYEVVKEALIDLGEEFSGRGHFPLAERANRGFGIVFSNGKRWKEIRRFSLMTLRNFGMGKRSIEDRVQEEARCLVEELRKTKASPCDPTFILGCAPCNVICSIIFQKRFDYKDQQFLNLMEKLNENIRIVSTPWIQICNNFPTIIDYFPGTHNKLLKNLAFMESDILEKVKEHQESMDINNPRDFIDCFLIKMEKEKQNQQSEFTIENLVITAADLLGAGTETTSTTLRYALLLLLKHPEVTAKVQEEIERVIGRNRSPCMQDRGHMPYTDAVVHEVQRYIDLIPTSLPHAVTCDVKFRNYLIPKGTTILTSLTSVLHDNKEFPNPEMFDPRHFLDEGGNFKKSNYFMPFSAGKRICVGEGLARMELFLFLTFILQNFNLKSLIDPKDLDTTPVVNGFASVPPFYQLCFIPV
CYP2C9 inhib = human CYP2C9 inhibition | P11712 | CYP2C9 Supersomes, luciferin-H conversion, luminescence | inhibition, % at 5 µM | hit rate 20% among 96,000;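 active = blocking of liver enzyme CYP2C9 beyond about 50% at 5 µM, limit read from the data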
PostGolgi ctrl = inhibits growth of the yeast control strain. efflux-deficient yeast background strain, growth absorbance A615, 16 h. inhibition, % at 10 µM. hit rate 5% among 98,000
CYP2C19 inh = blocks human cytochrome P450 2C19; P33261; CYP2C19 Supersomes, luciferin-H EGE luminescence, 30 min; inhibition, % at 5 µM; hit rate 21% among 96,000; AID 778;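 active = CYP2C19 inhibition above a set limit at 5 µM in the primary screen, cut at about 50% in these data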;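 also: plate controls were negative control wells for no effect and 2.5 mM tranylcypromine positive control for full effect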
Active calls of the source: *. Rule as the data show it, unless noted: active = inhibition above about 30%; inactive = the rest.

Results for COC(=O)C1CCCN1S(=O)(=O)c1ccc2ccccc2c1 (stereo not given) ?
PostGolgi yeast: 11.3; CYP2C9 act: 2.7*; CYP2C19 activ: 0.6; CYP2C9 inhib: -168.9; PostGolgi ctrl: 15.4; CYP2C19 inh: 38.1

What do the screens show for `O=S(=O)(N1CCCCC1)n1c(Cc2ccccc2)nc2ccccc21`?
PostGolgi yeast: 6.8; CYP2C9 act: 0.3; CYP2C19 activ: 0.1; CYP2C9 inhib: 68.4*; PostGolgi ctrl: 37.0*; CYP2C19 inh: 85.3*

What do the screens show for `Cc1ccc(-c2ccc(OCC(=O)N3CCOCC3)cc2)cc1`?
PostGolgi yeast: 5.0; CYP2C9 act: 0.7; CYP2C19 activ: 0.9; CYP2C9 inhib: 28.4; PostGolgi ctrl: 3.6; CYP2C19 inh: 7.5

How did COc1ccc(C)cc1NC(=O)CSc1nnc(-c2cc3cccc(OC)c3o2)n1N do in these assays?
PostGolgi yeast: 0.5; CYP2C9 act: 0.8; CYP2C19 activ: 0.9; CYP2C9 inhib: 19.4; PostGolgi ctrl: 3.0; CYP2C19 inh: 8.0

Results for CN(Cc1ccco1)C(=O)c1ccc(N2CCCC2=O)cc1 ?
PostGolgi yeast: -3.3; CYP2C9 act: 1; CYP2C19 activ: 1; CYP2C9 inhib: -0.6; PostGolgi ctrl: 8.4; CYP2C19 inh: 4.6

How did O=C(Cn1nnc(-c2ccccc2)n1)N=Nc1c(O)[nH]c2ccccc12 do in these assays?
PostGolgi yeast: 4.8; CYP2C9 act: 1; CYP2C19 activ: 1; CYP2C9 inhib: 1.3; PostGolgi ctrl: -1.6; CYP2C19 inh: -0.5

How did O=C1c2oc3ccccc3c(=O)c2C(c2cccc(F)c2)N1CCCO (stereo not given) do in these assays?
PostGolgi yeast: -0.3; CYP2C9 act: 0.9; CYP2C19 activ: 0.5; CYP2C9 inhib: 8.1; PostGolgi ctrl: 4.2; CYP2C19 inh: 50.1*

How did Cc1cc(C)nc(SCc2nnc(SCC(=O)Nc3ccc(C)c(C)c3)n2Cc2ccco2)n1 do in these assays?
PostGolgi yeast: -7.8; CYP2C9 act: 0.6; CYP2C19 activ: 0.7; CYP2C9 inhib: 43.3; PostGolgi ctrl: 16.8; CYP2C19 inh: 33.2

What do the screens show for `CCOc1ccc(NS(=O)(=O)c2cc(OC)ccc2OC)cc1`?
PostGolgi yeast: -7.5; CYP2C9 act: 0.2; CYP2C19 activ: 0.5; CYP2C9 inhib: 79.1*; PostGolgi ctrl: 11.8; CYP2C19 inh: 49.2

Results for CCOC(=O)c1[nH]c2ccc(F)cc2c1NC(=O)c1cc(OC)c(OC)c(OC)c1 ?
PostGolgi yeast: -10.4; CYP2C9 act: 0.9; CYP2C19 activ: 1; CYP2C9 inhib: 8.0; PostGolgi ctrl: 30.0*; CYP2C19 inh: 3.8

Results for CS(=O)(=O)N1CCN(C2Cc3ccccc3C2)CC1 ?
PostGolgi yeast: -8.5; CYP2C9 act: 0.9; CYP2C19 activ: 0.4; CYP2C9 inhib: 8.1; PostGolgi ctrl: 14.7; CYP2C19 inh: 57.0*

Results for O=C(Cc1coc2ccc3ccccc3c12)N1CCN(c2ncccn2)CC1 ?
PostGolgi yeast: 1.7; CYP2C9 act: 0.4; CYP2C19 activ: 0.4; CYP2C9 inhib: 55.1*; PostGolgi ctrl: 4.9; CYP2C19 inh: 60.7*

What do the screens show for `COC(=O)Cn1nc(-c2ccccc2)n(-c2ccccc2)c1=S`?
PostGolgi yeast: 0.7; CYP2C9 act: 1; CYP2C19 activ: 0.9; CYP2C9 inhib: -0.2; PostGolgi ctrl: 3.7; CYP2C19 inh: 10.5

What do the screens show for `C=C(C)c1ccc(C(C)(C)NC(=O)N2CCN(C)CC2)cc1`?
PostGolgi yeast: 0.3; CYP2C9 act: 1; CYP2C19 activ: 0.8; CYP2C9 inhib: 4.4; PostGolgi ctrl: 6.4; CYP2C19 inh: 18.7

How did Cc1n[nH]c(C)c1SCC(=O)Nc1ccc(F)cc1 do in these assays?
PostGolgi yeast: -0.2; PostGolgi ctrl: 15.5

How did Cc1cccc(-c2noc(CCC(=O)NCc3ccccc3)n2)c1 do in these assays?
PostGolgi yeast: 6.8; CYP2C9 act: 0.7; CYP2C19 activ: 0.9; CYP2C9 inhib: 34.9; PostGolgi ctrl: -5.3; CYP2C19 inh: 13.1

Results for ON1C2CCCCC2N(O)C1c1c(F)c(F)c(F)c(F)c1F (stereo not given) ?
PostGolgi yeast: 6.1; CYP2C9 act: 1; CYP2C19 activ: 0.9; CYP2C9 inhib: -4.0; PostGolgi ctrl: 10.5; CYP2C19 inh: 12.6

What do the screens show for `O=C(CCN1CCN(c2ccccc2)CC1)Nc1ccccc1F`?
PostGolgi yeast: -8.3; CYP2C9 act: 0.2; CYP2C19 activ: 0.2; CYP2C9 inhib: 75.1*; PostGolgi ctrl: 2.5; CYP2C19 inh: 75.3*

What do the screens show for `Cc1cccc(NC(=S)NNC(=O)c2ccc(Br)o2)c1`?
PostGolgi yeast: 3.8; CYP2C9 act: 0.4; CYP2C19 activ: 0.8; CYP2C9 inhib: 56.3*; PostGolgi ctrl: 5.1; CYP2C19 inh: 22.9

Results for O=C(NCC1COc2ccccc2O1)c1ccc(NC(=O)c2ccco2)cc1 (stereo not given) ?
PostGolgi yeast: 3.1; CYP2C9 act: 0.8; CYP2C19 activ: 0.9; CYP2C9 inhib: 19.9; PostGolgi ctrl: 16.9; CYP2C19 inh: 10.4

What do the screens show for `O=C(c1ccc(CS(=O)(=O)c2ccc(Br)cc2)o1)N1CCCCCC1`?
PostGolgi yeast: 6.2; CYP2C9 act: 1.3; CYP2C19 activ: 0.2; CYP2C9 inhib: -29.1; PostGolgi ctrl: 13.7; CYP2C19 inh: 80.3*

Results for C=CCn1c(SCC(=O)NCc2ccccc2)nnc1C1CCCCC1 ?
PostGolgi yeast: -3.9; CYP2C9 act: 0.6; CYP2C19 activ: 0.8; CYP2C9 inhib: 40.4; PostGolgi ctrl: 3.7; CYP2C19 inh: 15.4

What do the screens show for `Cc1nnc(NC(=O)c2cccc(NC(=O)C(C)C)c2)s1`?
PostGolgi yeast: -2.4; CYP2C9 act: 1; CYP2C19 activ: 1.1; CYP2C9 inhib: -2.6; PostGolgi ctrl: 0.6; CYP2C19 inh: -12.3

Results for CC(=O)Nc1ccc(S(=O)(=O)Nc2ccc(N3CCOCC3)cc2)cc1 ?
PostGolgi yeast: -8.7; CYP2C9 act: 0.6; CYP2C19 activ: 0.1; CYP2C9 inhib: 40.0; PostGolgi ctrl: -5.3; CYP2C19 inh: 90.0*

How did CCCCC(=O)NNC(=S)NC(=O)c1cccc([N+](=O)[O-])c1 do in these assays?
PostGolgi yeast: -0.3; CYP2C9 act: 0.7; CYP2C19 activ: 0.9; CYP2C9 inhib: 25.4; PostGolgi ctrl: 13.9; CYP2C19 inh: 7.0

Results for COc1ccc(N2C(=O)[C@@H]3[C@H](C2=O)[C@H]2c4ccccc4C=CN2[C@@H]3C(=O)Nc2ccccc2)cc1 ?
PostGolgi yeast: -0.8; CYP2C9 act: 0.4; CYP2C19 activ: 0.8; CYP2C9 inhib: 62.4*; PostGolgi ctrl: -1.7; CYP2C19 inh: 15.1

How did COc1cccc(C2=NOC(C(=O)Nc3ccc(OC)c(OC)c3)C2)c1 (stereo not given) do in these assays?
PostGolgi yeast: 4.0; CYP2C9 act: 1.1; CYP2C19 activ: 0.9; CYP2C9 inhib: -11.9; PostGolgi ctrl: 3.9; CYP2C19 inh: 12.7

What do the screens show for `Nc1cc(OC(=O)c2cccs2)nn1S(=O)(=O)c1ccc(F)cc1`?
PostGolgi yeast: -3.1; CYP2C9 act: 0.1; CYP2C19 activ: 0.6; CYP2C9 inhib: 92.9*; PostGolgi ctrl: 0.3; CYP2C19 inh: 39.8

How did CC(C)c1cc(C(N)=O)c(NC(=O)C2CCC2)s1 do in these assays?
PostGolgi yeast: -1.6; CYP2C9 act: 0.5; CYP2C19 activ: 0.4; CYP2C9 inhib: 54.6*; PostGolgi ctrl: 7.6; CYP2C19 inh: 56.9*

What do the screens show for `CCOc1ccc(N2C(=O)/C(=C/c3cccs3)N(CC(=O)OC)C2=S)cc1`?
PostGolgi yeast: -0.5; CYP2C9 act: 1; CYP2C19 activ: 0.8; CYP2C9 inhib: -2.4; PostGolgi ctrl: 14.8; CYP2C19 inh: 22.0

Results for Cn1nnnc1SCSc1nnnn1C ?
PostGolgi yeast: 2.3; CYP2C9 act: 0.8; CYP2C19 activ: 1; CYP2C9 inhib: 23.1; PostGolgi ctrl: 6.3; CYP2C19 inh: -4.8

What do the screens show for `CCCC1S/C(=N/N=C/c2ccc(C)cc2)N(Cc2ccc(OC)cc2)C1=O` (stereo not given)?
PostGolgi yeast: 9.0; CYP2C9 act: 0.9; CYP2C19 activ: 1.1; CYP2C9 inhib: 5.0; PostGolgi ctrl: 1.8; CYP2C19 inh: -9.6
